Assay results taken from PubChem BioAssay (NCATS).
“And” between values parts separate entries of the source, which are not always exact repeats. Equal entries are not always repeated. Inconclusive results are not listed. Values without a mark were called inactive. Calls come from the whole dose curve; as a rule, active = well fitted activation curve with a large enough effect; inconclusive = small, poorly fitted or top-dose-only effect; inactive = no such curve, though single readings can be large or run the other way.

target: Cellular tumor antigen p53 (Homo sapiens) (UniProt P04637); assay: Primary qHTS for small molecule compounds that upregulate eGFP-tagged delta133p53alpha (in N-terminal) cells. (AID 2060322); conditions: NCI-H358 eGFP-delta133p53alpha fluorescence, 24 h; activation: active compounds read high;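 note: series mostly up to about 56 µM; 0% = DMSO vehicle and 100% = reference activator; nearly all actives have a fitted effect of over 75% in size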
Outline: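 NCI-H358 cells pre-induced 24 h with 10 ng/ml doxycycline to express N-terminal eGFP-delta133p53alpha, then dosed 24 h at 37C without doxycycline; fixed, Hoechst-stained, GFP intensity by laser scanning cytometry, normalized to DMSO (0%) and 57.5 uM 5-azacytidine (100%).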

Sequence of Cellular tumor antigen p53 (Homo sapiens) (P04637 whole entry, looked up): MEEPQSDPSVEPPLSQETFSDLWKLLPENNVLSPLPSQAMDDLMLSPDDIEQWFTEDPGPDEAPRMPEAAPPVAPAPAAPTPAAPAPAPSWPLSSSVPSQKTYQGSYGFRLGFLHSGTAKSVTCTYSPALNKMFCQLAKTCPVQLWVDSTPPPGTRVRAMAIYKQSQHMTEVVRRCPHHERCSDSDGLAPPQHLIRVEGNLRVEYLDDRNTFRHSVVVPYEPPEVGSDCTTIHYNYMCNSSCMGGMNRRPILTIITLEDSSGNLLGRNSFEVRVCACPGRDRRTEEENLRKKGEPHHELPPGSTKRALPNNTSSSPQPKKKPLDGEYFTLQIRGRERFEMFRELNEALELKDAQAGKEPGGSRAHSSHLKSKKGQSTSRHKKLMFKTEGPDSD

| SMILES | activation |
| --- | --- |
| OCC(CO)N[C@H]1C[C@](O)(CO)[C@@H](O)[C@H](O)[C@H]1O | -11.7% |
| CCOC(=O)N[C@@H]1CC[C@@H]2[C@@H](C1)C[C@H]1C(=O)O[C@H](C)[C@H]1[C@@H]2C=Cc1ccc(-c2cccc(F)c2)cn1 | 8.14% |
| NC(=O)c1ncn([C@@H]2O[C@H](CO)[C@@H](O)[C@@H]2O)c1O | -3.98% |
| CC(CN(C)C)C(C)(O)Cc1ccc(Cl)cc1 (stereo not given) | 21.8% |
| C[C@@H]1CCN(C(=O)CC#N)C[C@H]1N(C)c1ncnc2[nH]ccc12 | -11.8% |
| NS(=O)(=O)Cc1noc2ccccc12 | 10.9% |
| C[C@H](O)C(=O)Nc1c(I)c(C(=O)NC(CO)CO)c(I)c(C(=O)NC(CO)CO)c1I | 10.9% |
| CCC(=O)c1c(O)cc(O)cc1O | -1.67% |
| OCc1cccnc1 | -5.02% |
| Cc1ccc2c(c1)c1c3n2CCNC3CCC1 (stereo not given) | -0.837% |
| O=C(CCBr)N1CCN(C(=O)CCBr)CC1 | 20.9% |
| CC(C)[N+]1(C)[C@@H]2CC[C@H]1CC(OC(=O)C(CO)c1ccccc1)C2 (stereo not given in full) | 33.8% |
| CN1CCN(CCCN2c3ccccc3Sc3ccc(S(=O)(=O)N(C)C)cc32)CC1 | 6.69% |
| Cc1ccccc1OCC(O)CO (stereo not given) | 13% |
| Cc1c(O)cccc1C(=O)N[C@@H](CSc1ccccc1)[C@H](O)CN1C[C@H]2CCCC[C@@H]2C[C@@H]1C(=O)NC(C)(C)C | -23% |
| CC(NC(CCc1ccccc1)C(=O)O)C(=O)N1C(=O)N(C)CC1C(=O)O (stereo not given) | -13.4% |
| CCN1CCCC1=O | 10.7% |
| CC(=O)Nc1ccc(OCC(O)CNC(C)C)cc1 (stereo not given) | -14.2% |
| CNCCN1CCC(OCc2ccccc2)CC1 | -13.4% |
| C[C@@H](O)[C@H]1C(=O)N2C(C(=O)O)=C(S[C@@H]3CN[C@H](C(=O)N(C)C)C3)[C@H](C)[C@H]12 | 7.34% |

| SMILES | activation |
| --- | --- |
| C/C(=C1\CCOC(=O)S1)N(C=O)Cc1cnc(C)nc1N | -5.86% |
| NC(=O)NS(=O)(=O)c1ccc(N)cc1 | 7.53% |
| CC(=O)O[C@H]1CC[C@@]2(C)C(=CC[C@@H]3[C@@H]2CC[C@]2(C)C(C(C)=O)=CC[C@@H]32)C1 | 4.18% |
| COCCOCC(OC)OC | -6.69% |
| Cc1c(C(=O)O)c(O)cc2c1C(=O)c1c(O)c([C@@H]3O[C@H](CO)[C@@H](O)[C@H](O)[C@H]3O)c(O)c(O)c1C2=O | -4.18% |
| C=C1C[C@@]2(O)O[C@@]3(C[C@H]2C(C)C)[C@H](C)CC[C@H]13 | 18.1% |
| Nc1ccn([C@@H]2O[C@H](CO)[C@H](O)C2(F)F)c(=O)n1 | 10.5% |
| CNC[C@@H](O)[C@@H](O)[C@H](O)[C@H](O)CO | 4.39% |
| CNC1[C@H](O)C(O[C@@H]2C(O)C(O[C@H]3O[C@H]([C@@H](C)NC)CC[C@H]3N)[C@@H](N)C[C@H]2N)OC[C@]1(C)O (stereo not given in full) | -1.3% |
| CC(NN)c1ccccc1 (stereo not given) | 6.69% |
| O=C(O)CN1C(=O)c2cccc3cccc(c23)C1=O | -6.69% |
| NC[C@H]1O[C@H](O[C@H]2[C@@H](O)[C@@H](O[C@H]3O[C@H](CO)[C@@H](O)[C@H](N)[C@@H]3O)[C@H](N)C[C@@H]2N)[C@H](N)C[C@H]1O | 25.5% |
| CN(C)CCOC(c1ccccc1)c1ccc(Br)cc1 (stereo not given) | -6.21% |
| O=C(N/N=C/c1ccccc1O)c1ccncc1 | -12.6% |
| CCCC(=O)O[C@]1(C(=O)CC)CC[C@H]2[C@@H]3CCC4=CC(=O)CC[C@]4(C)[C@H]3[C@@H](O)C[C@@]21C | -20.9% |
| COc1ccccc1OCC(O)CO (stereo not given) | -10.9% |
| CN1CCCC(n2nc(Cc3ccc(Cl)cc3)c3ccccc3c2=O)CC1 (stereo not given) | 10.9% and 17.6% |
| COCCc1ccccn1 | 15.1% |
| NC[C@H]1O[C@H](O[C@H]2[C@H](O)[C@@H](O[C@H]3O[C@H](CO)[C@@H](O)[C@H](N)[C@H]3O)[C@H](N)C[C@@H]2N)[C@H](N)[C@@H](O)[C@@H]1O | -10.7% |
| C[N+](C)(C)CC[N+]1(C)Cc2c(Cl)c(Cl)c(Cl)c(Cl)c2C1 | -1.69% |
